{"source": "PubChem BioAssay (NCATS)", "note": "Several values for one entry are separate records, joined by “and”; a condition that tells them apart may be missing. Equal values may be shown once. Results filed as inconclusive are left out. Values without a mark were called inactive. Activity calls are given as the source filed them. Calls follow the shape of the dose curve; as a rule, active = well fitted cell-killing curve with a large enough effect; inconclusive = small, poorly fitted or top-dose-only effect; inactive = no such curve, though single readings can be large or run the other way. % is scaled to controls: 0 for no effect and ±100 for the full control effect; potency is read from the fitted curve at half-maximal effect.", "data": [{"assay": "qHTS of pediatric cancer cell lines to identify multiple opportunities for drug repurposing: Primary screen for A673 cells (AID 1347092); also: nearly all actives have a fitted effect of over 45% in size", "settings": "A673 Ewing sarcoma viability, CellTiter-Glo ATP luminescence, 48 h; series mostly up to 46 µM; activity change, negative = cytotoxic: at the top concentration", "source_text": "Drug repurposing or repositioning has been offered as a strategy for drug development in oncology programs. This approach has special potential for childhood cancers and other rare or orphan diseases, where the expected return on new drug development has been a disincentive to pharmaceuticals. […] In this project we exploit the poly-pharmacology of drugs to discover new indications via phenotypic screening of a panel of 19 well-characterized cell lines derived from solid tumors seen in children and adolescents. The goal is to identify approved drugs with previously unrecognized anticancer properties that has the potential to reveal new mechanisms and biological processes involved in carcinogenesis or drug resistance. We employed a titration-based paradigm (quantitative high-throughput screening or qHTS), where all compounds were tested at multiple concentrations for their effect on cell viability. Concentration-response curves (CRCs) were derived directly from the primary screen, and both potency and efficacy values were used to identify compounds with robust bioactivity profiles. We screened the NIH Chemical Genomics Center (NCGC) Pharmaceutical Collection (NPC) and Mechanism Interrogation Plate (MIPE) small molecule collections of approved and investigational compounds against these cell lines; and measured metabolically active cells after 48 hours of compound treatment as a proxy for cell viability. […] Assay Submitter: Nathalia J. Martinez, National Center for Advancing Translational Sciences, National Institutes of Health, Rockville, MD, USA; email: natalia.martinez@nih.gov. Shen, M et al. Quantitative high-throughput phenotypic screening of pediatric cancer cell lines identifies multiple opportunities for drug repurposing. Oncotarget 2017 Dec 19;9(4):4758-4772. PMID 29435139.\nThe cells were obtained from University of North Carolina (UNC), Pediatric Preclinical Testing Program (PPT), and Coriell Institute (CI). qHTS cell viability assay: Cells were assayed in growth media at a density of 500-1,000 cells/well. Five microliters of cells were dispensed into 1,536-well, white, solid-bottom, TC-treated plates (Greiner Bio One) using a multidrop dispenser and incubated at 37 degrees C, 5% CO2, under a humidified atmosphere for 5 hours. Twenty-three nanoliters of compounds and controls (neutral control DMSO or positive control bortezomib at final concentration of 2.3 uM) were subsequently transferred by Kalypsys pintool. For primary screens, the MIPE collection was tested at 11-point dilutions (final concentrations range from 0.78 nM to 46 µM) and the NPC collection at 8-point dilutions (final concentrations range from 0.59 nM to 46 µM). Compounds tested in follow-up screens were assayed at 11-point dilutions. Cells were incubated for 48 hours, followed by addition of 3 uL of CellTiter-Glo (Promega). After a 15min incubation at room temperature, samples were analyzed for luminescence intensity using a ViewLux High-throughput CCD imager equipped with clear filters.", "units": {"activity change, negative = cytotoxic": "%"}, "values": [{"compound": "CS(=O)(=O)Oc1ccc2c(NC(N)=O)c(C(=O)c3ccc(Cl)cc3Cl)oc2c1", "Potency": "2.35 µM (active)"}, {"compound": "CN(C(=O)c1ccc(F)cc1C(F)(F)F)C1CCN(c2nnc(-c3ccnn3C)c3ccccc23)CC1", "Potency": "11.8 µM (active)"}, {"compound": "CCC(=O)N[C@H]1CC[C@H](C(=O)N(C)c2ccc(-c3nc4ccccc4o3)cc2)C1", "Potency": "3.72 µM (active)"}, {"compound": "Cc1cc2c(C(C)C)c(O)c(O)c(C=O)c2c(O)c1-c1c(C)cc2c(C(C)C)c(O)c(O)c(C=O)c2c1O", "Potency": "23.5 µM (active)"}, {"compound": "Cn1cc(-c2ccc3nnc(C(F)(F)c4ccc5ncccc5c4)n3n2)cn1", "activity change, negative = cytotoxic": -9.69}, {"compound": "CC[C@@H](C)[C@H](NC(=O)[C@H](CC1CCCCC1)NC(=O)c1ccno1)C(=O)N1CCC2(CCc3ccccc32)CC1", "activity change, negative = cytotoxic": -17.2}, {"compound": "Cc1cc(C=c2sc3nc4ccccc4n3c2=O)c(C)n1-c1ccccc1", "activity change, negative = cytotoxic": -10.2}, {"compound": "CC(C)(Sc1ccc(CCN(CCCCC2CCCCC2)C(=O)NC2CCCCC2)cc1)C(=O)O", "Potency": "18.7 µM (active)"}, {"compound": "C[C@H](NC(=O)Cc1cc(F)cc(F)c1)C(=O)N[C@@H]1C(=O)N(C)c2ccccc2-c2ccccc21", "Potency": "7.43 µM (active)"}, {"compound": "O=C(Nc1nc2ccccc2n1CCN1CCOCC1)c1cccc([N+](=O)[O-])c1", "Potency": "3.72 µM (active)"}, {"compound": "O=C(c1cc(Cc2n[nH]c(=O)c3ccccc23)ccc1F)N1CCN(C(=O)C2CC2)CC1", "Potency": "5.9 µM (active)"}, {"compound": "OC[C@H](Cc1ccccc1)Nc1nc(Oc2ccc3c(c2)CCC3)nc2c1ncn2Cc1ccc(-c2ccccc2)cc1", "activity change, negative = cytotoxic": -41}, {"compound": "CC(=O)Oc1ccccc1C(=O)O", "Potency": "inactive"}, {"compound": "COc1cc2c(cc1OC)CN(CCc1ccc(NC(=O)c3cccc4c(=O)c5cccc(OC)c5[nH]c34)cc1)CC2", "Potency": "4.69 µM (active)"}, {"compound": "O=C1[C@H](Cc2ccc(O)cc2)N2C(=O)CCN(C(=O)NCc3ccccc3)[C@H]2CN1Cc1cccc2ccccc12", "Potency": "11.8 µM (active)"}, {"compound": "CCOC(=O)N1CCC(=C2c3ccc(Cl)cc3CCc3cccnc32)CC1", "Potency": "23.5 µM (active) and 26.6 µM (active)"}, {"compound": "N[C@@H]1CONC1=O", "Potency": "inactive"}, {"compound": "Cc1cc(-c2ccc(CC(=O)Nc3ccc(-c4cccnc4)cc3)cc2)ccn1", "Potency": "23.5 µM (active)"}, {"compound": "COCCNCCCn1c(C(=O)CF)c(-c2ccc(C)cc2)c2c(N)ncnc21", "Potency": "23.5 µM (active)"}, {"compound": "NC(=O)c1cnccn1", "Potency": "inactive"}, {"compound": "CCC(C)(C)C(=O)O[C@H]1C[C@@H](C)C=C2C=C[C@H](C)[C@H](CC[C@@H]3C[C@@H](O)CC(=O)O3)[C@H]21", "Potency": "10.6 µM (active)"}, {"compound": "OCCC#Cc1nc(-c2ccc(F)cc2)c(-c2ccncc2)n1CCCc1ccccc1", "Potency": "18.7 µM (active)"}, {"compound": "COc1nc(-c2ccc3c(c2)OCO3)n(-c2ccc(NC(=O)CSc3ccccc3)cc2)n1", "activity change, negative = cytotoxic": -5.46}, {"compound": "CCOc1ccc(Cc2cc([C@@H]3O[C@H](CO)[C@@H](O)[C@H](O)[C@@H]3O)ccc2Cl)cc1", "Potency": "23.5 µM (active)"}, {"compound": "CCCS(=O)(=O)Nc1ccc(F)c(C(=O)c2c[nH]c3ncc(-c4ccc(Cl)cc4)cc23)c1F", "Potency": "9.35 µM (active)"}, {"compound": "CCC(C)n1ncn(-c2ccc(N3CCN(c4ccc(OC[C@H]5CO[C@](Cn6cncn6)(c6ccc(Cl)cc6Cl)O5)cc4)CC3)cc2)c1=O", "note": "(stereo not given in full)", "activity change, negative = cytotoxic": -23.2}, {"compound": "CC(C)(C)OC(=O)CN(Cc1ccc(Cl)cc1)Cc1ccc([N+](=O)[O-])s1", "activity change, negative = cytotoxic": -25.9}, {"compound": "c1ccc([C@H]2CN3CCSC3=N2)cc1", "Potency": "inactive"}, {"compound": "CN(C)C(=O)c1ccc(S(=O)(=O)c2ccc(NC(=O)[C@@](C)(O)C(F)(F)F)c(Cl)c2)cc1", "Potency": "18.7 µM (active)"}, {"compound": "Cc1cc(SCc2sc(-c3ccc(C(F)(F)F)cc3)nc2C)ccc1OCC(=O)O", "activity change, negative = cytotoxic": -11.3}, {"compound": "OC(CN1CCC(Cc2ccc(F)cc2)CC1)c1ccc(Cl)cc1", "note": "(stereo not given)", "Potency": "inactive"}, {"compound": "CC(C=CC1=C(C)CCCC1(C)C)=CC=CC(C)=CC(=O)O", "Potency": "14.8 µM (active) and 296 nM (active)"}, {"compound": "Cc1ccccc1C(C(=O)NC1CCCC1)N(C(=O)Cn1cnc2ccccc21)c1cccc(F)c1", "note": "(stereo not given)", "activity change, negative = cytotoxic": -16.4}, {"compound": "Cc1c(CN2CCN(C(=O)C(C)C)CC2)sc2c(N3CCOCC3)nc(-c3cnc(N)nc3)nc12", "Potency": "0.469 µM (active)"}, {"compound": "O=c1[nH]cnc2[nH]ncc12", "Potency": "inactive"}, {"compound": "CCCc1nn(C)c2c(=O)[nH]c(-c3cc(S(=O)(=O)N4CCN(C)CC4)ccc3OCC)nc12", "activity change, negative = cytotoxic": -9.5}, {"compound": "O=C(Nc1cccnc1)N1CCC(Cc2cccc(Oc3ccc(C(F)(F)F)cn3)c2)CC1", "Potency": "11.8 µM (active)"}, {"compound": "CCn1c(-c2nonc2N)nc2c(C#CC(C)(C)O)ncc(OC[C@H]3CCCNC3)c21", "Potency": "11.8 µM (active)"}, {"compound": "O=C(O)CCc1ccc(NCc2cccc(Oc3ccccc3)c2)cc1", "activity change, negative = cytotoxic": -9.89}, {"compound": "Cc1ccc(-n2nc(C(C)(C)C)cc2NC(=O)Nc2ccc(OCCN3CCOCC3)c3ccccc23)cc1", "Potency": "4.69 µM (active)"}]}]}
